Source: publication PMC7862700, “An all-to-all approach to the identification of sequence-specific readers for epigenetic DNA modifications on cytosine”

Key:
Test in all cases: DAPPL (digital affinity profiling via proximity ligation, sequencing); 10 mM Tris-HCl pH 7.5, 50 mM NaCl, 1 mM DTT, 4% glycerol, room temperature, 30 min; GST-TFs on glutathione beads, 16-mer random dsDNA library, 0.1% formaldehyde crosslink after washing; high values mean tight binding
Conditions in all cases: protein: recombinant; tags: N-terminal GST; dsDNA, one strand shown
[1] = target: T1, ERF (Homo sapiens, UniProt P50548 1-548)
T1 sequence: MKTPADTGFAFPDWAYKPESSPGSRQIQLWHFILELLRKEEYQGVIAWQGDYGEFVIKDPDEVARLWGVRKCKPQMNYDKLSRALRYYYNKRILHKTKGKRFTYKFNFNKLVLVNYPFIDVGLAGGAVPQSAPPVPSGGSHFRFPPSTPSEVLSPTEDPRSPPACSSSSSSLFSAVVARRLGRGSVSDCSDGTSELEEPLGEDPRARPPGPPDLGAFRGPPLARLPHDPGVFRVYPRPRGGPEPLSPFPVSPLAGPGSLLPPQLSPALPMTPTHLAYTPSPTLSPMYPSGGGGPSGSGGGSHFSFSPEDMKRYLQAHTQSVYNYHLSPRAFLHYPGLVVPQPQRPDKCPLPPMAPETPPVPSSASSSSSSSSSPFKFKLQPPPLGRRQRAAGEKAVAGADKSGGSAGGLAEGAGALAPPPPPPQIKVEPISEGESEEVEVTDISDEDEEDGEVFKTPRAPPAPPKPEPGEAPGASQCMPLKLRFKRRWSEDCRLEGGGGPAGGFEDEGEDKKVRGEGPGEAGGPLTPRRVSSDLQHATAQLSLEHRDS
Outline: (§1)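 A tag-only sample was pooled with DNA-barcoded human transcription factors that had been expressed in yeast as GST fusions and captured on glutathione beads. The pools were incubated for 30 min at room temperature with 200 nmole of a random double-stranded 16-mer DNA library in Tris/NaCl/DTT/glycerol buffer, then washed, crosslinked with 0.1% formaldehyde, proximity-ligated (BsaI/T4 ligase, 1 h, 37 °C), PCR-amplified and sequenced on an Illumina NextSeq500. Binding signal is each hexamer's read frequency for a factor divided by its frequency for the tag-only sample.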

[2] = target: T2, ETV3L (Homo sapiens, UniProt Q6ZN32 1-361)
T2 sequence: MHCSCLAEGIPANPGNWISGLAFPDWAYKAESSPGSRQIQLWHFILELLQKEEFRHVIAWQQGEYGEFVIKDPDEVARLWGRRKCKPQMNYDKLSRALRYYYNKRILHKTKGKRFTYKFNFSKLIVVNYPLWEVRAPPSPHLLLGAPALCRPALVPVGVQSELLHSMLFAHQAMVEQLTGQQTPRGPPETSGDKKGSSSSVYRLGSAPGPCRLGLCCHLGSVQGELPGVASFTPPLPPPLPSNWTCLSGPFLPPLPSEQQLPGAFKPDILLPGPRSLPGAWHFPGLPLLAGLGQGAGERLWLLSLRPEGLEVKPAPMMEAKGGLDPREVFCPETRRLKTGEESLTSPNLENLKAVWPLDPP
Outline: as §1

[3] = target: T3, ETS2 (Homo sapiens, UniProt P15036 1-469)
T3 sequence: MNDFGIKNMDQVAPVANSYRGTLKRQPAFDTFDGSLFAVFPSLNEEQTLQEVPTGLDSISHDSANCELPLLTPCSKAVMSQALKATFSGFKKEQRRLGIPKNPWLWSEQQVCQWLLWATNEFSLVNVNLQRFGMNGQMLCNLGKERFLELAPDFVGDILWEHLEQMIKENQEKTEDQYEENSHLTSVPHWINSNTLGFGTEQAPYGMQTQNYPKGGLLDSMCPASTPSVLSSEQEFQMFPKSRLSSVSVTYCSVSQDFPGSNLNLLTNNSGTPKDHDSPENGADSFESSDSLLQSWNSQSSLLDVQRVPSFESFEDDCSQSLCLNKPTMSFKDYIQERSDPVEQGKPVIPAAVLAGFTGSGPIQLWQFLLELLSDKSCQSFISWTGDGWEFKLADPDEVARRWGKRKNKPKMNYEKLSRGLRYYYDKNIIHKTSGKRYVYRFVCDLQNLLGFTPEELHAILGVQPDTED
Outline: as §1

[4] = target: T4, SPDEF (Homo sapiens, UniProt O95238 1-335)
T4 sequence: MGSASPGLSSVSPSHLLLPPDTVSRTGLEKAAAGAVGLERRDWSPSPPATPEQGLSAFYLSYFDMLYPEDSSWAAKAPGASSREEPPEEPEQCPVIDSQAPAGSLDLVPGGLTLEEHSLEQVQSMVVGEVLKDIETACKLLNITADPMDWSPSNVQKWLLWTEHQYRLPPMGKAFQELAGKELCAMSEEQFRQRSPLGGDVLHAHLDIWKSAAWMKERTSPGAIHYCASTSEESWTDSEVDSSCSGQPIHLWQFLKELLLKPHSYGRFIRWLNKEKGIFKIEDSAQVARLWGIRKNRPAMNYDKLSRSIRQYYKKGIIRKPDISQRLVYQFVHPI
Outline: as §1

[5] = target: T5, ETV7 (Homo sapiens, UniProt Q9Y603 1-341)
T5 sequence: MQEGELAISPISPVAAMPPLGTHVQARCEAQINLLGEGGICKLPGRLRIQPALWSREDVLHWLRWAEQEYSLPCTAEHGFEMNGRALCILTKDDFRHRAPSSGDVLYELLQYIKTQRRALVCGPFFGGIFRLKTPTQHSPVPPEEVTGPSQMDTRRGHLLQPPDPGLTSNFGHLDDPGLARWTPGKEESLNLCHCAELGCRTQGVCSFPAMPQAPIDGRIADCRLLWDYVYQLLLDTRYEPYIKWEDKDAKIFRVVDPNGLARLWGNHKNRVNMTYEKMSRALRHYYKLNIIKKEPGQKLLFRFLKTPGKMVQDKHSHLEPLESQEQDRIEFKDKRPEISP
Outline: as §1

[6] = target: T6, ELF5 (Homo sapiens, UniProt Q9UKW6-2 1-255)
T6 sequence: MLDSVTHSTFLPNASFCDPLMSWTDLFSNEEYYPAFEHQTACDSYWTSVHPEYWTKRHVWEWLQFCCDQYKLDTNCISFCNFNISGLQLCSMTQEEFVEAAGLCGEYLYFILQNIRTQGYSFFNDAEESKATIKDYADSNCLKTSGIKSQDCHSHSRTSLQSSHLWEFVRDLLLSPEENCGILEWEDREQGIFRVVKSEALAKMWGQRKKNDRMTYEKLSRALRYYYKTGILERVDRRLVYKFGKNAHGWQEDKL
Outline: as §1

[7] = target: T7, ETV3 (Homo sapiens, UniProt P41162-2 1-143)
T7 sequence: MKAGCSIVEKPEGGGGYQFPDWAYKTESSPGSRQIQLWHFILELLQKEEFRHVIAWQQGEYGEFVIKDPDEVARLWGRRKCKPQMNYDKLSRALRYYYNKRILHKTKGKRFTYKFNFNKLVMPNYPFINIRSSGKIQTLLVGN
Outline: as §1

[8] = target: ETV6 (Homo sapiens, UniProt P41212 1-452)
ETV6, sequence (P41212 whole entry): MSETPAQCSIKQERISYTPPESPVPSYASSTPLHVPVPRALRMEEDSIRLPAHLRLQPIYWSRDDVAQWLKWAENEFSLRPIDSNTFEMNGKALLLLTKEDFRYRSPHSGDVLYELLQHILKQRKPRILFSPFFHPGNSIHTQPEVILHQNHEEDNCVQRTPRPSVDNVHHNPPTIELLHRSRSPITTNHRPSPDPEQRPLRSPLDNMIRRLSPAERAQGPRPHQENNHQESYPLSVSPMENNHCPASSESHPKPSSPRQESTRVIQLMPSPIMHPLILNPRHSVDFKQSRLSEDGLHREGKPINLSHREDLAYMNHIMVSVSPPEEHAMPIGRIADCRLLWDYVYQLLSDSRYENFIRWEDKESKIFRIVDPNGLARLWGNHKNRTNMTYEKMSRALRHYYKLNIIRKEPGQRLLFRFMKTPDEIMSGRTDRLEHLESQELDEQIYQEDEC
Outline: as §1

Row | Sequence | binding signal [1] | binding signal [2] | binding signal [3] | binding signal [4] | binding signal [5] | binding signal [6] | binding signal [7] | binding signal [8]
1 | TGCTAG | 1.21 fold enrichment (6-mer frequency, TF over GST control) | 1.29 fold enrichment (6-mer frequency, TF over GST control) | 1.04 fold enrichment (6-mer frequency, TF over GST control) | 1.09 fold enrichment (6-mer frequency, TF over GST control) | 1.16 fold enrichment (6-mer frequency, TF over GST control) | 1.09 fold enrichment (6-mer frequency, TF over GST control) | 1.13 fold enrichment (6-mer frequency, TF over GST control) | 1.05 fold enrichment (6-mer frequency, TF over GST control)
2 | GGGCCT | 1.37 fold enrichment (6-mer frequency, TF over GST control) | 1.21 fold enrichment (6-mer frequency, TF over GST control) | 1.21 fold enrichment (6-mer frequency, TF over GST control) | 1.24 fold enrichment (6-mer frequency, TF over GST control) | 1.24 fold enrichment (6-mer frequency, TF over GST control) | 1.17 fold enrichment (6-mer frequency, TF over GST control) | 1.21 fold enrichment (6-mer frequency, TF over GST control) | 1.21 fold enrichment (6-mer frequency, TF over GST control)
3 | TTCCTA | 1.54 fold enrichment (6-mer frequency, TF over GST control) | 1.57 fold enrichment (6-mer frequency, TF over GST control) | 1.8 fold enrichment (6-mer frequency, TF over GST control) | 1.6 fold enrichment (6-mer frequency, TF over GST control) | 1.64 fold enrichment (6-mer frequency, TF over GST control) | 2.04 fold enrichment (6-mer frequency, TF over GST control) | 1.89 fold enrichment (6-mer frequency, TF over GST control) | 1.99 fold enrichment (6-mer frequency, TF over GST control)
4 | GACTTC | 2.25 fold enrichment (6-mer frequency, TF over GST control) | 2.41 fold enrichment (6-mer frequency, TF over GST control) | 2.58 fold enrichment (6-mer frequency, TF over GST control) | 2.13 fold enrichment (6-mer frequency, TF over GST control) | 2.2 fold enrichment (6-mer frequency, TF over GST control) | 2.99 fold enrichment (6-mer frequency, TF over GST control) | 2.6 fold enrichment (6-mer frequency, TF over GST control) | 2.64 fold enrichment (6-mer frequency, TF over GST control)
5 | TACAGA | 1.13 fold enrichment (6-mer frequency, TF over GST control) | 1.04 fold enrichment (6-mer frequency, TF over GST control) | 1.14 fold enrichment (6-mer frequency, TF over GST control) | 1.16 fold enrichment (6-mer frequency, TF over GST control) | 1.18 fold enrichment (6-mer frequency, TF over GST control) | 1.11 fold enrichment (6-mer frequency, TF over GST control) | 1.1 fold enrichment (6-mer frequency, TF over GST control) | 1.1 fold enrichment (6-mer frequency, TF over GST control)
6 | CTCACG | 1.25 fold enrichment (6-mer frequency, TF over GST control) | 1.3 fold enrichment (6-mer frequency, TF over GST control) | 1.4 fold enrichment (6-mer frequency, TF over GST control) | 1.26 fold enrichment (6-mer frequency, TF over GST control) | 1.25 fold enrichment (6-mer frequency, TF over GST control) | 1.26 fold enrichment (6-mer frequency, TF over GST control) | 1.23 fold enrichment (6-mer frequency, TF over GST control) | 1.25 fold enrichment (6-mer frequency, TF over GST control)
7 | CGTATT | 1.08 fold enrichment (6-mer frequency, TF over GST control) | 1.09 fold enrichment (6-mer frequency, TF over GST control) | 1.18 fold enrichment (6-mer frequency, TF over GST control) | 1.16 fold enrichment (6-mer frequency, TF over GST control) | 1.07 fold enrichment (6-mer frequency, TF over GST control) | 1.14 fold enrichment (6-mer frequency, TF over GST control) | 1.16 fold enrichment (6-mer frequency, TF over GST control) | 1.22 fold enrichment (6-mer frequency, TF over GST control)
8 | CCGCCT | 1.35 fold enrichment (6-mer frequency, TF over GST control) | 1.49 fold enrichment (6-mer frequency, TF over GST control) | 1.41 fold enrichment (6-mer frequency, TF over GST control) | 1.75 fold enrichment (6-mer frequency, TF over GST control) | 1.52 fold enrichment (6-mer frequency, TF over GST control) | 1.84 fold enrichment (6-mer frequency, TF over GST control) | 1.64 fold enrichment (6-mer frequency, TF over GST control) | 1.64 fold enrichment (6-mer frequency, TF over GST control)
9 | ACCTCT | 1.52 fold enrichment (6-mer frequency, TF over GST control) | 1.32 fold enrichment (6-mer frequency, TF over GST control) | 1.23 fold enrichment (6-mer frequency, TF over GST control) | 1.4 fold enrichment (6-mer frequency, TF over GST control) | 1.48 fold enrichment (6-mer frequency, TF over GST control) | 1.34 fold enrichment (6-mer frequency, TF over GST control) | 1.4 fold enrichment (6-mer frequency, TF over GST control) | 1.39 fold enrichment (6-mer frequency, TF over GST control)
